Measured values taken from PubChem BioAssay (NCATS).
Records with an inconclusive call do not appear. Active and inactive are the calls of the source. Unless noted, calls come from the whole dose curve; as a rule, active = well fitted cell-killing curve with a large enough effect; inconclusive = small, poorly fitted or top-dose-only effect; inactive = flat fitted curve, though single readings scatter.

Columns and labels:
[1] = Validation of Assay for Modulators of Lamin A Splicing (AID 1459; active = well fitted curve in the direction sought with a large enough effect in the signal ratio; the % refers to the signal ratio;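 note: cells exposed to compound for two days before reading; ratio rise marks activators and ratio drop marks inhibitors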)
Procedure, shortened: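 S3 HeLa stably expressing lamin A-EGFP splicing minigene and DsRed2, 600 cells/well in Opti-MEM with 2% FBS, treated 48 h at 37C; laser-scanning cytometry gives GFP/RFP total intensity ratio; ancitabine positive control, 0.5% DMSO vehicle.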

[2] = Cell Viability - LYMP2-007 (AID 979);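 note: cells exposed to compound for 24 h before reading; nearly all actives have a fitted effect of over 60% in size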
Source text: NIH Chemical Genomics Center [NCGC]
NIH Molecular Libraries Screening Centers Network [MLSCN]
National Institutes of Environmental Health Sciences [NIEHS]
National Toxicology Program [NTP]
We have developed a 1536-well cell-based assay for quantitative high throughput screening (qHTS) against a number of cell lines to determine in vitro cytotoxicity of small molecules. This particular assay uses a human lymphoblastoid cell line (LYMP2-007) purchased from Coriell Institute for Medical Research.
NCGC Assay Protocol Summary:
The CellTiter-Glo luminescent cell viability assay (Promega) is a homogeneous method to measure the number of viable cells in culture. The end point readout of this assay is based on quantitation of intracellular ATP, an indicator of metabolic activity, using the luciferase reaction. […]
Using the CellTiter-Glo luminescent cell viability assay, the amount of cellular ATP was measured in the lymphoblastoid cell line with complete culture medium following compound treatment for 24 hours. […] Library compounds were measured for their ability to cause acute toxicity in the cell line, as reflected by a decrease in intracellular ATP levels, in a concentration-dependent manner. […] AC50 values were determined from concentration-response data modeled with the standard Hill equation. […]
8. Detection; Luminescence; Viewlux plate reader […]

[3] = Cell Viability - LYMP2-008 (AID 980); note: nearly all actives have a fitted effect of over 60% in size
Procedure, shortened: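 Acute cytotoxicity is scored as concentration-dependent loss of cellular ATP in a human lymphoblastoid line after 24 hr treatment at 37 C. ATP is quantified by luciferase luminescence.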

[4] = Cell Viability - LYMP2-012 (AID 982);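 note: cellular ATP by luciferase luminescence where a drop means cytotoxicity; cells exposed to compound for one day before reading; nearly all actives have a fitted effect of over 55% in size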
[5] = Cell Viability - LYMP2-014 (AID 983); note: series mostly up to about 92 µM; nearly all actives have a fitted effect of over 50% in size
Procedure, shortened: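 Decrease in intracellular ATP after 24 hr treatment at 37 C, measured by luciferase luminescence, indicated cytotoxicity. Concentration-response data were fitted with the standard Hill equation to give AC50.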

[6] = Cell Viability - LYMP2-016 (AID 984);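 note: cells exposed to compound for 24 hours at 37 °C; nearly all actives have a fitted effect of over 55% in size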
Procedure, shortened: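 Human lymphoblastoid LYMP2-016 cells, 2500 per well, treated with compounds for 24 h at 37 C. Viability read as intracellular ATP by CellTiter-Glo luminescence after 30 min at room temperature; AC50 from Hill fits of concentration-response.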

[7] = Cell Viability - LYMP2-018 (AID 985);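 note: compound exposure lasted 24 hr at 37 °C; nearly all actives have a fitted effect of over 50% in size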
Procedure, shortened: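 Acute cytotoxicity is scored as a concentration-dependent drop in intracellular ATP after 24 hr exposure of the lymphoblastoid line in complete culture medium, measured by luciferase luminescence. Potency is expressed as AC50 from Hill modelling.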

[8] = Cell Viability - LYMP2-020 (AID 986); note: series mostly up to about 92 µM; nearly all actives have a fitted effect of over 55% in size
Procedure, shortened: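 Acute cytotoxicity in a human lymphoblastoid line is scored as a concentration-dependent fall in cellular ATP after 24 hr at 37 C in complete medium. The positive control is tetraoctylammonium bromide, and potency is given as Hill-fit AC50.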

[9] = Cell Viability - LYMP2-026 (AID 989); note: nearly all actives have a fitted effect of over 50% in size
Procedure, shortened: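 Concentration-dependent loss of intracellular ATP in human lymphoblastoid cells after 24 hr at 37 C, quantified by luciferase luminescence. AC50 derived from standard Hill equation.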

[10] = Cell Viability - LYMP1-002 - Assay at 24 hr (AID 993)
Procedure, shortened: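 qHTS, LYMP1-002 lymphoblastoid, 24 h cpd, 37 C, CellTiter-Glo ATP luminescence; AC50 via Hill eq.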

Measured: outcome

CCNC(=O)[C@H]1O[C@@H](n2cnc3c(N)nc(NCCc4ccc(CCC(=O)O)cc4)nc32)[C@H](O)[C@H]1O
inactive: [1]

C[C@@H]1C[C@H]2[C@@H]3CCC4=CC(=O)C=C[C@]4(C)[C@@]3(F)[C@@H](O)C[C@]2(C)[C@@]1(O)C(=O)CO
inactive: [2] | [3] | [4] | [5] | [6] | [7] | [8] | [9] | [10]
